Laboratory results taken from PubChem BioAssay.
Values joined by “and” are separate entries in the source; they are usually repeats but may differ in a detail not shown here. Identical values can stand only once. Counter-ions that a name gives are not always drawn. Values without a mark were called inactive. How the calls were made is not given here. Residues, ends and D or L forms follow the SMILES beside them. *: point of attachment. Tfa = O=C(C(F)(F)F)*

The compounds below were run on Aerobactin synthetase IucA (Klebsiella pneumoniae hvKP1) (assay: IucA enzyme inhibition, primary screen, biochemical, Spectrum library (AID 1346200;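 further: 100% = wells without compound and 0% = wells lacking enzyme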)). Conditions: malachite green pyrophosphate, A620, at 8 µM, active compounds read low.

Structure (SMILES) | activity remaining
O=C1CC(c2ccc(O)cc2)Oc2ccccc21 (centres undefined) | 92%
CN(C)C(=N)N=C(N)N | 120%
CC(NCCC(c1ccccc1)c1ccccc1)c1ccccc1 (centres undefined) | 104%
O=c1ccc2ccccc2o1 | 124%
C/C(=C\CO)CC[C@H](C)CCC[C@H](C)CCCC(C)C | 121%
C1CCN2C[C@@H]3C[C@H](CN4CCCC[C@@H]34)[C@H]2C1 | 106% and 89.3%
COc1cc2cc3c4cc(OC)c(OC)cc4cc[n+]3c(C)c2cc1OC | 95.4%
C=C(CC)C(=O)c1ccc(OCC(=O)O)c(Cl)c1Cl | 100%
CC(C)C(NC(=O)C(Cc1ccc(O)cc1)NC(=O)C(NC(=O)C(F)(F)F)C(C)C)C(=O)O (stereo not drawn) (Tfa-Val-Tyr-Val-OH; configuration not given here) | 105%
CN1CCN(C(c2ccccc2)c2ccccc2)CC1 | 113%
CCC(C(=O)O)c1ccccc1 (centres undefined) | 123%
COc1c2c(cc3occ(-c4ccc5c(c4)OCO5)c(=O)c13)OC(C)(C)C=C2 | 111%
Nc1ccc(C(=O)NCC(=O)O)cc1 | 111%
CC(=O)Nc1cccc(O)c1 | 120%
CCCCCC1C(=O)CCC1CC(=O)O (centres undefined) | 93.2%
CN1CCc2c(c3ccccc3n2Cc2ccccc2)C1 | 116%
COc1c(O)cc(O)cc1O | 116%
Cc1cccc(Nc2ccccc2C(=O)O)c1C | 111%
CC1NC(=O)NC1=O (centres undefined) | 97.3%
O=C(O)c1ccccc1 | 115%

Structure (SMILES) | activity remaining
CO[C@H]1/C=C/O[C@@]2(C)Oc3c(C)c(O)c4c(O)c(c5c(nc6cc(C)ccn65)c4c3C2=O)NC(=O)/C(C)=C\C=C\[C@H](C)[C@H](O)[C@@H](C)C(O)[C@@H](C)[C@H](OC(C)=O)[C@@H]1C (some centres undefined) | 110%
NNC(=O)c1ccncc1 | 106%
Nc1ncnc2c1ncn2C1C[C@H](O)[C@@H](CO)O1 (some centres undefined) | 125%
COC(=O)C1=CO[C@@H](C)[C@@H]2CN3CC[C@@]4(C(=O)Nc5ccccc54)[C@H]3CC12 (some centres undefined) | 101%
CC(=O)NCCCS(=O)(=O)O | 103%
C=C(C)C1Cc2c(ccc(C(=O)O)c2O)O1 (centres undefined) | 120%
COc1c(C)c2c(c(O)c1C/C=C(\C)CCC(=O)O)C(=O)OC2 | 98.9%
CN[C@@H]1C(OC2[C@H](O[C@H]3[C@H](O)[C@@H](O)[C@H](N=C(N)N)[C@@H](O)[C@@H]3N=C(N)N)OC(C)[C@]2(O)CO)OC(CO)C(O)C1O (some centres undefined) | 111%
CC(=O)Oc1c2c(c3c(c1CC=C(C)C)O[C@]14C(=C[C@@H]5CC1C(C)(C)OC4(C/C=C(\C)C(=O)O)C5=O)C3=O)OC(C)(CCC=C(C)C)C=C2 (some centres undefined) | 112%
O=c1cccc2ccc(O)c(O)c2c1O | 86.6%
CC1=C(CCC(=O)O)c2cc3nc(cc4[nH]c(cc5[nH]c(cc1n2)c(C)c5C(C)O)c(C)c4C(C)O)C(C)=C3CCC(=O)O (centres undefined) | 107%
NC(Cn1ccc(=O)c(O)c1)C(=O)O (centres undefined) | 118%
COc1cc(-c2coc3cc(OCc4ccccc4)c(OC)c(O)c3c2=O)cc(O)c1OC | 122%
CCCCCCCCCCC[C@@H](C[C@H]1OC(=O)[C@H]1CCCCCC)OC(=O)[C@@H](CC(C)C)NC=O | 112%
C=C1C(=O)O[C@@H]2C[C@@]3(C)CCC[C@H](C)C3=C[C@H]12 | 97.8%
O=C(O)CCCN1C(=O)c2cccc3cccc(c23)C1=O | 110%
CC(C)(Sc1cc(C(C)(C)C)c(O)c(C(C)(C)C)c1)Sc1cc(C(C)(C)C)c(O)c(C(C)(C)C)c1 | 89.7%
CC(C)CCCC(C)N (centres undefined) | 121%
NCc1ccc(S(N)(=O)=O)cc1 | 114%
